Details in all cases: mRNA level, 48 h; actives raise or lower the signal
Read-out in test [1]: matrix metalloproteinase-10 (MMP10), MMP10 (gene 4319)
The test is described as follows: LTEA_HepaRG_MMP10: Life Technologies and Expression Analysis (LTEA) Assay for matrix metalloproteinase-10 (MMP10) using HepaRG (AID 2283517). The method, boiled down: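 In differentiated HepaRG cultures kept in 0.5% DMSO, test chemicals act for 48 h over an eight-point range with a top dose of 100 uM. Expression is then quantified by TaqMan RT-PCR against ACTB, GAPDH and POLR2A.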

Read-out in test [2]: MYC, MYC (gene 4609)
The experiment in a line: LTEA_HepaRG_MYC: Life Technologies and Expression Analysis (LTEA) Assay for MYC using HepaRG (AID 2283518). The method, boiled down:
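qRT-PCR read-out of MYC transcript (Fluidigm TaqMan, housekeeping-normalized) after 48 h chemical exposure of HepaRG cells; eight concentrations, top 100 uM, half-log steps. Bidirectional curve fitting against 0.5% DMSO vehicle baseline.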

Read-out in test [3]: matrix metalloproteinase-3 (MMP3), MMP3 (gene 4314)
The test is described as follows: LTEA_HepaRG_MMP3: Life Technologies and Expression Analysis (LTEA) Assay for matrix metalloproteinase-3 (MMP3) using HepaRG (AID 2283519). The method, boiled down:
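Human liver HepaRG cultures received chemicals (top concentration 100 uM, 0.5% DMSO) for 48 h in duplicate. MMP3 mRNA induction or loss was then assessed via TaqMan qRT-PCR with housekeeping-gene normalisation.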

Read-out in test [4]: Paternally Expressed 10 (PEG10), PEG10 (gene 23089)
The test is described as follows: LTEA_HepaRG_PEG10: Life Technologies and Expression Analysis (LTEA) Assay for Paternally Expressed 10 (PEG10) using HepaRG (AID 2283520). The method, boiled down:
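qRT-PCR read-out: PEG10 mRNA normalised to three housekeeping genes, fitted bidirectionally against 0.5% DMSO vehicle. HepaRG cells received test chemicals for 48 h in serum-free induction medium, 8 points, top 100 uM, half-log steps.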

Read-out in test [5]: Protein phosphatase 2A (PPP2R4), PTPA (gene 5524)
The test is described as follows: LTEA_HepaRG_PPP2R4: Life Technologies and Expression Analysis (LTEA) Assay for Protein phosphatase 2A (PPP2R4) using HepaRG (AID 2283522). The method, boiled down: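 HepaRG, 48 h exposure, 8-pt half-log series from 100 uM, 0.5% DMSO vehicle, duplicates. Readout: PPP2R4 mRNA, Fluidigm qRT-PCR, housekeeping-normalized. Bidirectional curve fit vs DMSO baseline.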

Read-out in test [6]: Phosphatase and tensin (PTEN), PTEN (gene 5728)
The test is described as follows: LTEA_HepaRG_PTEN: Life Technologies and Expression Analysis (LTEA) Assay for Phosphatase and tensin (PTEN) using HepaRG (AID 2283523). The method, boiled down:
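Expression of PTEN is quantified in the human liver line HepaRG following two days of dosing (top concentration 100 uM, half-log dilutions, 0.5% DMSO). Values derive from bidirectional curve fitting relative to DMSO controls.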

Read-out in test [7]: Pyruvate Dehydrogenase Kinase 4 (PDK4), PDK4 (gene 5166)
The experiment in a line: LTEA_HepaRG_PDK4: Life Technologies and Expression Analysis (LTEA) Assay for Pyruvate Dehydrogenase Kinase 4 (PDK4) using HepaRG (AID 2283525). The method, boiled down: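 Eight-point, half-log concentration series (max 100 uM, 0.5% DMSO) applied to differentiated HepaRG cells for 48 h in duplicate. Endpoint: PDK4 mRNA induction or repression by qRT-PCR against DMSO baseline.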

Read-out in test [8]: NAD(P)H dehydrogenase [quinone] 1 (NQO1), NQO1 (gene 1728)
The test is described as follows: LTEA_HepaRG_NQO1: Life Technologies and Expression Analysis (LTEA) Assay for NAD(P)H dehydrogenase [quinone] 1 (NQO1) using HepaRG (AID 2283526). The method, boiled down: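 qRT-PCR read-out (Fluidigm TaqMan), normalized to three housekeeping genes, after 48 h chemical exposure of HepaRG cells. Concentrations: eight points, top 100 uM, half-log steps, 0.5% DMSO vehicle. Gain or loss of signal fitted relative to DMSO.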

Read-out in test [9]: succinate dehydrogenase complex iron sulfur subunit B (SDHB), SDHB (gene 6390)
The test is described as follows: LTEA_HepaRG_SDHB: Life Technologies and Expression Analysis (LTEA) Assay for succinate dehydrogenase complex iron sulfur subunit B (SDHB) using HepaRG (AID 2283528). The method, boiled down: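 SDHB transcript level read by TaqMan qRT-PCR, housekeeping-normalised (ACTB, GAPDH, POLR2A), after 48 h chemical treatment of plated HepaRG cells; eight concentrations top 100 uM, half-log steps, 0.5% DMSO, duplicates; fitted both directions against DMSO.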

Read-out in test [10]: Signal transducer and activator of transcription 3 (Homo sapiens) (UniProt P40763)
The experiment in a line: LTEA_HepaRG_STAT3: Life Technologies and Expression Analysis (LTEA) Assay for Signal transducer and activator of transcription (STAT3) using HepaRG (AID 2283529). The method, boiled down: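 In this transcriptional endpoint, HepaRG cultures receive test chemicals at up to 100 uM for 48 h, tested in duplicate. STAT3 mRNA is normalized to ACTB, GAPDH and POLR2A.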

Read-out in test [11]: solute carrier (SLCO1B1), SLCO1B1 (gene 10599)
The experiment in a line: LTEA_HepaRG_SLCO1B1: Life Technologies and Expression Analysis (LTEA) Assay for solute carrier (SLCO1B1) using HepaRG (AID 2283530). The method, boiled down:
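SLCO1B1 transcript read by qRT-PCR (Fluidigm arrays), normalized to three housekeeping genes, after 48 h chemical exposure of HepaRG cells; bidirectional concentration-response fitting versus 0.5% DMSO baseline. Eight-point half-log series, maximum 100 uM.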

Read-out in test [12]: sulfotransferase 2A1 (SULT2A1), SULT2A1 (gene 6822)
The experiment in a line: LTEA_HepaRG_SULT2A1: Life Technologies and Expression Analysis (LTEA) Assay for sulfotransferase 2A1 (SULT2A1) using HepaRG (AID 2283531). The method, boiled down: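 HepaRG, 48 h chemical exposure, 8-pt half-log curve from 100 uM in 0.5% DMSO, duplicates. Readout: TaqMan qRT-PCR of SULT2A1 mRNA, housekeeping-normalized. Bidirectional fit vs DMSO baseline.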

Read-out in test [13]: Transforming Growth Factor (TGFA), TGFA (gene 7039)
The test is described as follows: LTEA_HepaRG_TGFA: Life Technologies and Expression Analysis (LTEA) Assay for Transforming Growth Factor (TGFA) using HepaRG (AID 2283532). The method, boiled down: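 Gene expression of TGFA was quantified by qRT-PCR after human HepaRG cells were treated for 48 h with test chemicals (eight concentrations, highest 100 uM, 0.5% DMSO). Activity in either direction was fitted relative to DMSO.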

Read-out in test [14]: Transforming Growth Factor (TGFB1), TGFB1 (gene 7040)
The experiment in a line: LTEA_HepaRG_TGFB1: Life Technologies and Expression Analysis (LTEA) Assay for Transforming Growth Factor (TGFB1) Transporter using HepaRG (AID 2283533). The method, boiled down: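 qRT-PCR readout of TGFB1 transcript in HepaRG lysates, normalized to three housekeeping genes; gain or loss of signal fitted relative to 0.5% DMSO vehicle. Exposure: 48 h, 8-point curve from 100 uM, duplicate wells.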

Read-out in test [15]: TIMP1, TIMP1 (gene 7076)
The experiment in a line: LTEA_HepaRG_TIMP1: Life Technologies and Expression Analysis (LTEA) Assay for TIMP1 using HepaRG (AID 2283534).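 Also: TaqMan qRT-PCR signal normalized to ACTB GAPDH and POLR2A housekeeping genes.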 The method, boiled down: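 HepaRG, 48 h exposure, 8-pt half-log series from 100 uM in 0.5% DMSO, duplicates; TIMP1 transcript by Fluidigm qRT-PCR, housekeeping-normalized; bidirectional curve fit vs DMSO baseline.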

Read-out in test [16]: Tumor necrosis factor receptor 1 (TNFRSF1A), TNFRSF1A (gene 7132)
The experiment in a line: LTEA_HepaRG_TNFRSF1A: Life Technologies and Expression Analysis (LTEA) Assay for Tumor necrosis factor receptor 1 (TNFRSF1A) using HepaRG (AID 2283535). The method, boiled down: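 HepaRG, 48 h plating then 48 h chemical exposure, serum-free induction media; 8-pt CRC from 100 uM, half-log, 0.5% DMSO vehicle, duplicates. Readout: TaqMan qRT-PCR (Fluidigm), housekeeping-gene normalized; bidirectional fit vs DMSO.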

Read-out in test [17]: solute carrier (SLC22A1), SLC22A1 (gene 6580)
The test is described as follows: LTEA_HepaRG_SLC22A1: Life Technologies and Expression Analysis (LTEA) Assay for solute carrier (SLC22A1) using HepaRG (AID 2283524). The method, boiled down:
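Transcript induction or suppression of SLC22A1 in human HepaRG cultures is scored after 48 h chemical treatment, with DMSO (0.5%) as baseline for bidirectional fitting. Concentrations span eight half-log points topping at 100 uM.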

Read-out in test [18]: Nuclear factor erythroid 2-related factor 2 (Homo sapiens) (UniProt Q16236)
The experiment in a line: LTEA_HepaRG_NFE2L2: Life Technologies and Expression Analysis (LTEA) Assay for Nuclear factor erythroid 2-related factor 2 (NFE2L2) Transcription Factor using HepaRG (AID 2283527). The method, boiled down: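 Human liver HepaRG line treated in duplicate for 48 h with an eight-point series topping at 100 uM. Gene expression of NFE2L2 by qRT-PCR, bidirectionally fitted against the vehicle control.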

Read-out in test [19]: Nuclear factor NF-kappa-B p105 subunit (Homo sapiens) (UniProt P19838)
The experiment in a line: LTEA_HepaRG_NFKB1: Life Technologies and Expression Analysis (LTEA) Assay for Nuclear Factor Kappa B Subunit 1 (NFKB1) using HepaRG (AID 2283521). The method, boiled down: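 NFKB1 transcript was measured by TaqMan qRT-PCR on Fluidigm arrays, normalised to three housekeeping genes and fitted in both directions against 0.5% DMSO. HepaRG cells were dosed in duplicate for 48 h in serum-free induction medium, eight half-log steps from 100 uM.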

Activity calls are given as the source filed them. The calls were made as follows: active = hit-call score of the fitted dose curve at least 0.9, where 1 is the maximum; inactive = score below 0.9.

Signal transducer and activator of transcription 3 (Homo sapiens), sequence (P40763 whole entry, looked up): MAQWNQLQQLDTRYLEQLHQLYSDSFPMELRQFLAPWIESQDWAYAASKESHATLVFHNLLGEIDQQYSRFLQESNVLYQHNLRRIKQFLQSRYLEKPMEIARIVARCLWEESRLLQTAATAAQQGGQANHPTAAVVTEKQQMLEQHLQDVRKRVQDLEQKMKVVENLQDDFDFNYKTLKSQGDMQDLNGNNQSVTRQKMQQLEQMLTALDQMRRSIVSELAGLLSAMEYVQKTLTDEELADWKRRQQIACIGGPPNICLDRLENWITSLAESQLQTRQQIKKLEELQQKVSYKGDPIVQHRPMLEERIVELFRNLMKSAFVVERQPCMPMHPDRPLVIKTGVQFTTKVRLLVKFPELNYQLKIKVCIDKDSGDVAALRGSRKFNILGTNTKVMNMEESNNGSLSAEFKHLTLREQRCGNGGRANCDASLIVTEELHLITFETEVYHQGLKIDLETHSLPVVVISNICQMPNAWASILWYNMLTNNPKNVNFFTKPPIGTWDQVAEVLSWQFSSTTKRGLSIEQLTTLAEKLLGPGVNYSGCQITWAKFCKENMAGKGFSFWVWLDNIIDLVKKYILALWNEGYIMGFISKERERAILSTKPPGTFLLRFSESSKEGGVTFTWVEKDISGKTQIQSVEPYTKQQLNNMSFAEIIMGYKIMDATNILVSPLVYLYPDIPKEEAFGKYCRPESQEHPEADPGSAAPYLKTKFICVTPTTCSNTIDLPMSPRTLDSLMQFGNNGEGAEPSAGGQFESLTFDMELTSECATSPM
Nuclear factor erythroid 2-related factor 2 (Homo sapiens), sequence (Q16236 whole entry, looked up): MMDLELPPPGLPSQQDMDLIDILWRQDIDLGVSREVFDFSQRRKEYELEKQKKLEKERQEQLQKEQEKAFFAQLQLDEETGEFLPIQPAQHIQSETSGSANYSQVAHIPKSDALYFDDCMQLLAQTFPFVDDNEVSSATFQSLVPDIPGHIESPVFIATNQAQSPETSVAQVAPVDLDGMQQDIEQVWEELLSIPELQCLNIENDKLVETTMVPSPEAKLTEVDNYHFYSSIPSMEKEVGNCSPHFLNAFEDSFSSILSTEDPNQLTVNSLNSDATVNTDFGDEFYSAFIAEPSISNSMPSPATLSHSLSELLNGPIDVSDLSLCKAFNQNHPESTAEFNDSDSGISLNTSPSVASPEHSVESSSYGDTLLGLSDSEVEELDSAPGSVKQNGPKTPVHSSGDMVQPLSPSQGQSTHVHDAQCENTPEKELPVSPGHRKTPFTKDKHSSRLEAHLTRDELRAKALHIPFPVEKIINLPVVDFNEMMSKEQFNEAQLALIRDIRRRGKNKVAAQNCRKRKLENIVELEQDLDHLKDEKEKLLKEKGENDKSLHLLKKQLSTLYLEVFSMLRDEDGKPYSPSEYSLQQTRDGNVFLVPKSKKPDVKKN
Nuclear factor NF-kappa-B p105 subunit (Homo sapiens), sequence (P19838 whole entry, looked up): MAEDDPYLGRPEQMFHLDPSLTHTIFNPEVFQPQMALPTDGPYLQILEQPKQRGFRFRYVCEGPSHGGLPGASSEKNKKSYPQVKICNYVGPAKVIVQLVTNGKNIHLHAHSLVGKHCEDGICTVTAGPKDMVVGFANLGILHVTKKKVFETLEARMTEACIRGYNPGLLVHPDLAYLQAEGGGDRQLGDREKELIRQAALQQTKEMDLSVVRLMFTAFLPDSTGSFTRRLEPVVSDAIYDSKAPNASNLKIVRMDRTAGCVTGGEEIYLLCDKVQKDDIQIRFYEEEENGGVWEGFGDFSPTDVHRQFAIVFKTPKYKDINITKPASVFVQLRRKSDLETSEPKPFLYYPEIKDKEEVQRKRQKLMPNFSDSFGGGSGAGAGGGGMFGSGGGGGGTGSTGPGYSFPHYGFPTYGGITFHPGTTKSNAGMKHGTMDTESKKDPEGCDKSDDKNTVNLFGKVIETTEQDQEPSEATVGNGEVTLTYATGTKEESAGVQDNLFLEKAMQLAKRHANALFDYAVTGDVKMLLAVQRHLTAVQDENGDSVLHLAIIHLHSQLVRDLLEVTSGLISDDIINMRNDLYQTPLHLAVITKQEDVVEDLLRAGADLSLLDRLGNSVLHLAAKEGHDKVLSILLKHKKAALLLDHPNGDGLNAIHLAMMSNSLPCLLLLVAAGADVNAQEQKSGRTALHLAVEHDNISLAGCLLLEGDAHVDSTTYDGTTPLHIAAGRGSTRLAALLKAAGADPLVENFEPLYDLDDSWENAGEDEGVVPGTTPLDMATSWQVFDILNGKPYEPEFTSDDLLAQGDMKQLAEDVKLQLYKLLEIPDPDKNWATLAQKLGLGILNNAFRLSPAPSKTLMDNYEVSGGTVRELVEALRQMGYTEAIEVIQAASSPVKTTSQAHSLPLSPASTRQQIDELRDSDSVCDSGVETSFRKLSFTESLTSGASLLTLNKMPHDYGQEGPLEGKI

Turning to `COc1cc(Cl)c(OC)cc1Cl`, the compound was called inactive in test [1], in test [2], in test [3], in test [4], in test [5] and in test [6]. In addition, the call in test [7], in test [8], in [9], in test [10], in [11] and in test [12] was inactive. Moreover, the compound was classed as inactive in test [13], in [14], in test [15] and in test [16].
As for `CC1(C)C(C(=O)OC(C#N)c2cccc(Oc3ccccc3)c2)C1(C)C` (stereo unspecified), the outcome in [1], in [2], in test [3], in test [4], in [5] and in test [6] was inactive. For the same compound, the compound was classed as inactive in test [17], in test [7], in test [8], in [18], in test [9] and in [10]. In addition, the call in test [11], in test [12], in [13], in test [14], in test [15] and in [16] was inactive.
One may read the AC50 as the concentration giving half of the maximal activity seen. Consider `CCOc1nc(C(Cl)(Cl)Cl)ns1`, for which the compound was classed as inactive in test [1], in test [4], in test [12], in test [15] and in test [16]. Further, the concentration at half-maximal activity (AC50) in test [2] was 1030 nM (active); in test [3], 2930 nM (active); in [19] it was 1720 nM (active); in test [5], 801 nM (active); in [6], 1250 nM (active); in test [7], 950 nM (active). For the same compound, the AC50 is 993 nM (active) in [8]; 1120 nM (active) in [18]; 50000 nM (active) in test [10]; 1880 nM (active) in test [11]; 1140 nM (active) in [13]; 687 nM (active) in test [14].

The values above are taken from PubChem BioAssay (EPA / NIEHS).
